Data: PubChem BioAssay (NCI)
Values joined by “and” are separate entries in the source; they are usually repeats but may differ in a detail not shown here. Equal values may be shown once. The panel holds about 83,000 compounds, 20% with a hit somewhere; the sample as a whole holds those more often.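 In brief: 96-well plates, 48 h treatment, single concentration, percent growth endpoint.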 Active and inactive are the calls of the source. Rule for the calls: active = growth percent below 10; inactive = the rest.

How the values were obtained:
Assay in all cases: NCI-60 one-dose screen, 48 h (100 = growth as untreated, 0 = no growth, -100 = all killed)
Conditions in all cases: 10 µM unless noted
SR leukemia = tested on: SR leukemia
RPMI-8226 leukemia = tested on: RPMI-8226 leukemia
OVCAR-8 ovarian = tested on: OVCAR-8 ovarian
OVCAR-5 ovarian = tested on: OVCAR-5 ovarian
OVCAR-4 ovarian = tested on: OVCAR-4 ovarian
SK-OV-3 ovarian = tested on: SK-OV-3 ovarian
IGROV1 ovarian = tested on: IGROV1 ovarian
OVCAR-3 ovarian = tested on: OVCAR-3 ovarian
HS 578T breast = tested on: HS 578T breast
NCI/ADR-RES ovarian = tested on: NCI/ADR-RES ovarian

SMILES | growth (SR leukemia) | growth (RPMI-8226 leukemia) | growth (OVCAR-8 ovarian) | growth (OVCAR-5 ovarian) | growth (OVCAR-4 ovarian) | growth (SK-OV-3 ovarian) | growth (IGROV1 ovarian) | growth (OVCAR-3 ovarian) | growth (HS 578T breast) | growth (NCI/ADR-RES ovarian)
Cc1nc2sccn2c1-c1nnc(SCC(C)C)o1 | 44.8% (inactive) | 57.9% (inactive) | 93.2% (inactive) | 90.5% (inactive) | 86% (inactive) | 102% (inactive) | 89.4% (inactive) | 104% (inactive) | 88.7% (inactive) | 79% (inactive)
COc1ccc2ccccc2c1/C=C1\SC(=Nc2ccc(O)cc2)NC1=O | 20.8% (inactive) | -12.7% (active) | 9.1% (active) | 10.3% (inactive) | 56.2% (inactive) | 29.6% (inactive) | 11.3% (inactive) | 35.5% (inactive) | 24.1% (inactive) | -5.75% (active)
O=C1C=CC(=CC=C2N(Cc3ccc4ccccc4c3)c3ccccc3N2Cc2ccc3ccccc3c2)C=C1 | 3.48% (active) | -5.25% (active) and -13.4% (active) | 20.2% (inactive) and 24.9% (inactive) | 36.6% (inactive) and 47.2% (inactive) | 37.9% (inactive) and 27.6% (inactive) | 13.4% (inactive) and 46.4% (inactive) | 7.62% (active) and 29.5% (inactive) | 24.2% (inactive) and -1.46% (active) | 52.3% (inactive) and 32.6% (inactive) | 104% (inactive) and 102% (inactive)
O=C(N/N=C/c1ccc(B(O)O)s1)c1[nH]c2ccc(Br)cc2c1-c1ccccc1 | -22.6% (active) | 0.974% (active) | -28.3% (active) | -97.6% (active) | -63.6% (active) | -86.7% (active) | -74.8% (active) | -47.1% (active) | -25.7% (active) | -33.9% (active)
O=c1c(-c2nc(-c3ccccc3)c(-c3ccccc3)[nH]2)coc2ccc(F)cc12 | 63.5% (inactive) | 32.1% (inactive) | 82.6% (inactive) | 96.1% (inactive) | 47.3% (inactive) | 68.2% (inactive) | 62.8% (inactive) | 33.3% (inactive) | 71.6% (inactive) | 51.4% (inactive)
Cc1ccc(C2CC(c3ccc(NC(=O)Nc4ccccc4)cc3)=NN2c2ccc(S(N)(=O)=O)cc2)cc1 (stereo not given) | -12.7% (active) | -11.5% (active) | -46.2% (active) | -95.4% (active) | -87.6% (active) | -77.6% (active) | -93.5% (active) | -75.8% (active) | -28.7% (active) | -66.9% (active)
COc1ccc(C(=O)/C=C/c2ccc3c(c2)OCCO3)cc1S(N)(=O)=O | 17.6% (inactive) | 59.2% (inactive) | 40.7% (inactive) | 105% (inactive) | 83.3% (inactive) | 99% (inactive) | 63.6% (inactive) | 68.1% (inactive) | 87% (inactive) | 53.1% (inactive)
COc1ccc(CCC2NCCc3c(Br)c4c(c(OC)c32)OCO4)cc1 (stereo not given) | -6.62% (active) | 11% (inactive) | 27.9% (inactive) | 11.6% (inactive) | 42.4% (inactive) | 28.8% (inactive) | 1.92% (active) | 1.09% (active) | 8.95% (active) | -13.9% (active)
O=C1Nc2ccc(F)cc2/C1=C/C(=O)c1cc2ccccc2oc1=O | 42.1% (inactive) | 78.8% (inactive) | 105% (inactive) | 113% (inactive) | 89.1% (inactive) | 88.7% (inactive) | 105% (inactive) | 85.9% (inactive) | 101% (inactive) | 103% (inactive)
COc1ccc(-c2cc(C(=O)Oc3ccc(C=O)cc3OC)nn2-c2ccc(S(C)(=O)=O)cc2)cc1 | 84.9% (inactive) | 70.4% (inactive) | 103% (inactive) | 125% (inactive) | 89.7% (inactive) | 122% (inactive) | 112% (inactive) | 93.4% (inactive) | 112% (inactive) | 101% (inactive)
N#C/C(=C/c1ccc([N+](=O)[O-])cc1)c1nnc(NC(=O)c2ccc(-n3c(=O)[nH]c4ccccc4c3=O)cc2)s1 | 91.6% (inactive) | 98.1% (inactive) | 93.4% (inactive) | 110% (inactive) | 95.6% (inactive) | 104% (inactive) | 98.6% (inactive) | 103% (inactive) | 101% (inactive) | 94.2% (inactive)
CN(C)c1nc(NCCNS(=O)(=O)c2ccc(C(=O)/C=C/c3ccc(Cl)cc3)cc2)nc(N2CCOCC2)n1 | -12.8% (active) | -22.8% (active) | 12.8% (inactive) | 55.4% (inactive) | 60% (inactive) | 73.9% (inactive) | -71.2% (active) | -9.86% (active) | 62% (inactive) | 25.5% (inactive)
COc1c2c(c(Br)c3c1C(CCc1ccccc1)N(C)CC3)OCO2 (stereo not given) | 31% (inactive) | 16.7% (inactive) | 48.4% (inactive) | 29.9% (inactive) | 59.9% (inactive) | 76.8% (inactive) | 19.5% (inactive) | 55.5% (inactive) | 61.4% (inactive) | 40% (inactive)
CC1=NN(C2=NC(=O)C(CC(=O)Nc3ccccc3C(F)(F)F)S2)C(c2ccc(N(C)C)cc2)C1 (stereo not given) | 16.5% (inactive) | 25.3% (inactive) | 52.6% (inactive) | 86% (inactive) | 47.5% (inactive) | 80.6% (inactive) | 59.2% (inactive) | 44.9% (inactive) | 43.8% (inactive) | 62.7% (inactive)
Cc1ccc(C(C)C)cc1Oc1cccc(-c2c(-c3ccc(C(F)(F)F)cc3)ncn2C2CCNCC2)n1 | -75.5% (active) | -59% (active) | -66.9% (active) | -69.5% (active) | -89% (active) | -93.7% (active) | -91.5% (active) | -69.2% (active) | -63.1% (active) | -83% (active)
Cc1nc(N)ncc1-c1ccc2ncnc(N3CCc4cc(F)c(Cl)cc43)c2c1 | 45.1% (inactive) | 59.5% (inactive) | 65.4% (inactive) | 49.7% (inactive) | 59.6% (inactive) | 56.5% (inactive) | -10.1% (active) | 52% (inactive) | 20.1% (inactive) | 62.7% (inactive)
COc1ccc(C(=O)c2cc(C(C)=O)c3c(C)cc(C)cn23)cc1 | 31.8% (inactive) | 67.7% (inactive) | 18.4% (inactive) | 80.5% (inactive) | 49.8% (inactive) | 29.1% (inactive) | 80.8% (inactive) | 43.9% (inactive) | 43.4% (inactive) | 35% (inactive)
N#CC1=C(c2cccs2)Nc2c(c(-c3ccccc3)nn2-c2ccccc2)C12C(=O)Nc1ccc(Cl)cc12 (stereo not given) | 12.6% (inactive) | 13.3% (inactive) | 28% (inactive) | 5.03% (active) | 27.2% (inactive) | 59% (inactive) | 24% (inactive) | 23.1% (inactive) | 8.15% (active) | 33% (inactive)
Cn1cc(-c2cc(N)n3nc(-c4c[nH]c5ccc(F)cc45)cc3n2)c2cc(Br)cnc21 | -23.5% (active) | 19.2% (inactive) | 42.8% (inactive) | 74.2% (inactive) | 71.6% (inactive) | 104% (inactive) | 70.7% (inactive) | 109% (inactive) | 86.4% (inactive) | 56% (inactive)
CCN1CCN(Cc2ccc(C(=O)Nc3cccc(Nc4ccc5c(OC)cccc5n4)c3)cc2C(F)(F)F)CC1 | -35.1% (active) | -34.8% (active) | -66.1% (active) | -91.9% (active) | -53.1% (active) | -8.33% (active) | -83.6% (active) | 4.54% (active) | -16.4% (active) | -81% (active)
COc1ccc(/C=C/c2nc3ccccc3n3c(-c4cccc([N+](=O)[O-])c4)nnc23)cc1 | -33.3% (active) | -18.3% (active) | -43.6% (active) | -59.9% (active) | -14.6% (active) | 25.6% (inactive) | -69% (active) | -77.4% (active) | 12% (inactive) | -27% (active)
O=C(NC(=S)N1CCN(c2ncnc3c2cnn3-c2ccccc2)CC1)c1ccc(Br)cc1 | 14.1% (inactive) | 83.4% (inactive) | 47.4% (inactive) | 81.8% (inactive) | 41.9% (inactive) | 57% (inactive) | 72.1% (inactive) | 89.6% (inactive) | 53.8% (inactive) | 53.9% (inactive)
CC[C@]12C=CCN3CC[C@@]4(c5ccc(OC)cc5N(C)[C@H]4[C@@](O)(C(=O)OC)[C@@H]1OC(=O)CCCC[P+](c1ccc(F)cc1)(c1ccc(F)cc1)c1ccc(F)cc1)[C@@H]32 | 28.8% (inactive) | 4.14% (active) | 20% (inactive) | 49.7% (inactive) | 33.1% (inactive) | 41.4% (inactive) | -42.8% (active) | 12.6% (inactive) | -2.23% (active) | 105% (inactive)
O=C(N/N=C/c1ccsc1)c1[nH]c2ccc(Br)cc2c1-c1ccccc1 | 2.42% (active) | 1.5% (active) | -49.4% (active) | -57.4% (active) | -30.8% (active) | -36.9% (active) | -57% (active) | -72.9% (active) | -13.3% (active) | -42% (active)
O=C(CSc1nc2sc3c(c2c(=O)n1-c1ccc(Cl)cc1)CCCC3)NNC(=O)c1ccc(Br)cc1 | 34.4% (inactive) | 81.3% (inactive) | 34.3% (inactive) | 58.8% (inactive) | 64% (inactive) | 80.8% (inactive) | 60.3% (inactive) | 112% (inactive) | 56.7% (inactive) | 66% (inactive)
NS(=O)(=O)c1cccc(Nc2nc(SCC(=O)c3ccc(F)cc3)nc3ccccc23)c1 | 8.61% (active) | -2.61% (active) | 16.4% (inactive) | 45.1% (inactive) | 15.6% (inactive) | 38.3% (inactive) | 13.9% (inactive) | 0.387% (active) | 7.8% (active) | 26.7% (inactive)
